In PubChem BioAssay AID1274 (Emory University Molecular Libraries Screening Center, 2008):
The campaign covered roughly 220,000 compounds. About 1,100 (0.5%) were called active. Only a selection was taken, and actives are over-represented in it overall. Unmarked numbers belong to inactive results.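 Rule for the calls: active = inhibition above about 30% (limit read from the data); inactive = the rest.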

Target: Neutrophil cytosol factor 1 (Homo sapiens) (UniProt P14598)
Experiment: p47phox/p22phox peptide binding inhibitors, primary screen, biochemical, uHTS, NADPH oxidase regulatory subunit (AID 1274);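 note: 0% = p47phox with labelled peptide and 100% = labelled peptide alone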
Settings: fluorescence polarization, 2 h, at 24.7 µM, active compounds read high

Neutrophil cytosol factor 1 (Homo sapiens), sequence (P14598 whole entry, looked up): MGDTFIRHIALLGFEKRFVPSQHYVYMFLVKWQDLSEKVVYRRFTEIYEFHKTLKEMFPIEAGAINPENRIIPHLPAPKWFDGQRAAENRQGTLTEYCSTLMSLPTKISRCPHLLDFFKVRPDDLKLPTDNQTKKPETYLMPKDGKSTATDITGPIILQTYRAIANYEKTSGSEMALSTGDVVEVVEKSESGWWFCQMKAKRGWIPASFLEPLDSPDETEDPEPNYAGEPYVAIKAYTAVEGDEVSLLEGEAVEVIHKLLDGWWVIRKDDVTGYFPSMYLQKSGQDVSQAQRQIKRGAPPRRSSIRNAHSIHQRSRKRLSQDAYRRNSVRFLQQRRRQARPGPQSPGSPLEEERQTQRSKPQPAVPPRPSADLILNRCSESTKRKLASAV

Row | Compound | inhibition
1 | O=C(Nc1ccccc1N1CCOCC1)c1csc2c1CCCC2 | -2.28%
2 | Cc1ccc(Nc2nc(Cl)c(C=O)s2)cc1 | -45%
3 | Cc1cccc(NC(=O)CSc2nnc(CCNC(=O)OC(C)(C)C)o2)c1C | -4.83%
4 | CC(=O)Oc1ccccc1C(=O)Nc1ncc([N+](=O)[O-])s1 | -3.91%
5 | COc1ccc(N2C(=O)CC(SC(C)C)C2=O)cc1 (stereo unspecified) | -5.28%
6 | CCC1(C)Cc2c(sc3nc(SC)[nH]c(=O)c23)CO1 (stereo unspecified) | -0.95%
7 | Nc1c(NCCc2ccccc2)c2ccccc2oc1=O | -7.7%
8 | N#C/C(=C/c1ccc(N2CCCCC2)o1)C(=O)NCCc1c[nH]c2ccccc12 | 41.9% (active)
9 | CCN1CCN(CCNC(=O)c2ccc(/C=C3/Sc4ccccc4N(Cc4cccc(C)c4)C3=O)cc2)CC1 | 102% (active)
10 | O=C(CSc1ccc([N+](=O)[O-])cn1)Nc1ccc(N2CCOCC2)cc1 | 2.81%
11 | Cn1c(=O)c([N+](=O)[O-])c(Oc2ccccc2)c2ccccc21 | 0.11%
12 | CC(=O)c1c(N)n(C)c(=O)n(C)c1=O | -3.86%
13 | COc1ccc(N2C(=O)C(Cc3ccccc3)NC2=S)cc1 (stereo unspecified) | -10.2%
14 | COCCOC(=O)C1=C(C)Nc2nc(C)nn2C1c1ccccc1 (stereo unspecified) | -2.35%
15 | COc1ccc(C(=O)N(Cc2ccc(N(C)C)cc2)C2CCS(=O)(=O)C2)cc1 (stereo unspecified) | -10.9%
16 | CCCN(c1ccc(C)cc1)c1nc(=O)c2cccnc2s1 | 3.57%
17 | CCOC(=O)c1cnc2[nH]c3ccccc3n2c1=O | 0.2%
18 | CCNC(=O)COC(=O)CCNC(=O)c1cccc(C)c1 | -7.35%
19 | O=[N+]([O-])C(=c1ccc2c(c1)N1C3=C(CCCC3)CC3CCCCC31N=2)[N+](=O)[O-] (stereo unspecified) | 32.3% (active)
20 | Cn1c(C(=O)O)ccc1S(=O)(=O)N(Cc1ccccc1)Cc1ccccc1 | 0.4%
21 | CC1=C/C(=N\S(=O)(=O)c2ccccc2)C(C(C)C)=CC1=O | -6.28%
22 | O=C1NC[C@@H](Cc2ccc(O)cc2)N(CCc2cccc(F)c2)C1=O | -6.81%
23 | COc1ccc(COCC(O)CN2CCC(C(N)=O)CC2)cc1 (stereo unspecified) | -6.99%
24 | COc1ccc(N2CC(C)Cn3c2nc2c3c(=O)n(Cc3ccccc3F)c(=O)n2C)c(OC)c1 (stereo unspecified) | 58.5% (active)
25 | CN1CCC(=NNC(=O)CN(c2cccc(Cl)c2)S(C)(=O)=O)CC1 | 6.83%
26 | O=C(Nc1ccc2c(c1)OCCO2)c1cnccn1 | 161% (active)
